S1P2 ag: agonists of human S1P2 receptor | S1P2-expressing cell line, agonist reporter read-out | 97,000 compounds, 0.46% hits | O95136 | activation, % at 4.5 µM; in the data active means activation above about 16%;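 further: 0% = vehicle low control and 100% = maximal reference agonist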
GALR2 ag: agonists of human galanin receptor 2 (GALR2). activation, % (no concentration beside the values). GALR2-expressing cells, agonist activation read-out. O43603. 140,000 compounds, 0.48% hits; in the data active means activation above about 5%, passing the limit was not always enough;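 further: 0% = vehicle buffer wells and 100% = reference agonist at full effect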
Target sequence (O43603 whole entry, looked up): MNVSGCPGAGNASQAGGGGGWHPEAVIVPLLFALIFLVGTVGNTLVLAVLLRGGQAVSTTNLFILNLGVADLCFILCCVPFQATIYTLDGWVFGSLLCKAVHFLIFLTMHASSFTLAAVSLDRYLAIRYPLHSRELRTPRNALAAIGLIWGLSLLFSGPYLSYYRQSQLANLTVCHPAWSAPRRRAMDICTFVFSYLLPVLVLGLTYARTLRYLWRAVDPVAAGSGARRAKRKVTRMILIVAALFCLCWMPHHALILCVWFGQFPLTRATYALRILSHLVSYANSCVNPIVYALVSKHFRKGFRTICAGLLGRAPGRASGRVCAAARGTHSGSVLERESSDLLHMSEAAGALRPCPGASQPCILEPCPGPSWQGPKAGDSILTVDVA
PostGolgi yeast: growth inhibition of a yeast mutant, post-Golgi transport screen. post-Golgi transport phenotypic cell assay. inhibition, % at 10 µM. 98,000 compounds, 0.9% hits;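 further: yeast cells grown in 1536-well plates; yeast grown about 18 h at 30C before absorbance read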
GALR2 blocker: blocks the human galanin receptor 2. inhibition, % at 4 µM. O43603. AID 828. 140,000 compounds, 0.39% hits. GALR2-expressing cells, antagonist mode; in the data active means inhibition above about 27%;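 further: cells stimulated with galanin 1-16 at roughly its EC80; 0% = agonist challenge control and 100% = basal control without agonist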
S1P2 antag: S1P2 (human) receptor antagonism. O95136. cell-based S1P2 antagonist assay, inhibition at 5 uM. inhibition, % at 5 µM. 97,000 compounds, 0.21% hits. AID 736; in the data active means inhibition above about 45%;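 further: CRE beta-lactamase reporter cells expressing human S1P2 stimulated with S1P; 0% = agonist at EC80 alone and 100% = agonist plus reference antagonist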
PostGolgi ctrl: inhibits growth of the yeast control strain. inhibition, % at 10 µM. 98,000 compounds, 5% hits. efflux-deficient yeast background strain, growth absorbance A615, 16 h
Starred values were filed as active, the others as inactive; / = no result shown. The entries come from a sample that favours hits as a whole. Unless noted, no stated cut-off is given here; in the data, active means inhibition above about 30%; inactive means the rest.

SMILES	S1P2 ag	GALR2 ag	PostGolgi yeast	GALR2 blocker	S1P2 antag	PostGolgi ctrl
Cc1ccc(C(=O)N/C(=C\c2ccc(Cl)cc2)C(=O)NCC2CCCO2)cc1 (configuration not stated)	/	-1	/	1	/	/
COC(=O)c1c(NC(=O)c2nn(C)cc2Cl)sc2c1CCCC2	/	-1	-2	-4	/	33*
CCOc1ccc(Cl)cc1CN1CCOCC1	-2	-2	-7	-9	-13	13
COc1ccccc1-n1cc(-c2ccc(Cl)cc2)[nH]c1=O	/	0	/	5	/	/
Cc1ccc(-c2nc(N)sc2-c2ccccc2)cc1C	/	0	/	-3	/	/
CSCCC(NC(=O)c1cccc(C)c1)C(=O)OCC(=O)NC(=O)c1cccn1C (configuration not stated)	/	-1	/	0	/	/
COc1cc(NS(=O)(=O)c2ccc(NC(=O)c3ccco3)cc2)nc(OC)n1	-2	-2	-6	2	-14	35*
COCCNC(=O)/C(C#N)=C1\N=C(N)c2ccccc21	/	-2	/	11	/	/
Cc1cc(C)cc(N(CC(=O)NCCSc2ccccn2)S(=O)(=O)c2ccccc2)c1	-5	-3	-3	11	-27	31*
COc1cccc(C2NC(CC(C)C)(C(=O)O)C3C(=O)N(Cc4ccccc4)C(=O)C23)c1O (configuration not stated)	/	-3	-19	8	/	1
COc1ccc(C2SCC(=O)N2c2nnc(C34CC5CC(CC(C5)C3)C4)s2)cc1 (configuration not stated)	/	-1	/	4	/	/
COc1ccc(S(=O)(=O)N(Cc2cccs2)C2CCCC2)cc1	-2	-2	-11	16	-17	31*
CC1CCCC(C)N1C(=O)Cn1cc(/C=C2/C(=O)Nc3ccccc32)c2ccccc21 (configuration not stated)	-8	-3	0	6	3	82*
CCOc1ccc(-c2nnc(Nc3ccc(OC)c(C(=O)N4CCCCC4)c3)c3ccccc23)cc1	/	0	/	-3	/	/
CCn1c(N2CCN(C(=S)NC)CC2)nc2ccccc21	-4	-1	-2	-5	21	0
Cc1ccc(S(=O)(=O)N2CCOCC2)cc1NC(=O)COC(=O)CCC(=O)c1cccs1	-8	-3	6	3	-11	-2
CCc1cc(=O)oc2cc(C)c(CN3CCCC(C)C3)c(O)c12 (configuration not stated)	1	-2	33*	12	-11	0
NS(=O)(=O)c1ccc(Nc2nc(-c3ccc4ccccc4c3)cs2)cc1	-6	0	-3	5	10	42*
CC(C)c1ccc(C(=O)N(c2ccccn2)C(C)c2ccco2)cc1 (configuration not stated)	-2	-1	4	-7	2	5
CCN1/C(=C/c2ccc3ccccc3[n+]2CC)C=Cc2ccccc21	-2	0	-1	24	81*	66*
CC(C)c1ccc(/C=C(\c2nc3ccccc3[nH]2)S(=O)(=O)c2ccccc2)cc1	/	-2	/	0	/	/
O=C(CC1SC(N2CCCCC2)=NC1=O)Nc1cccc(C(=O)O)c1 (configuration not stated)	-5	-1	-2	-10	3	3
CCOC(=O)c1cnc2ccc(C)cc2c1Sc1ccc(F)cc1	-3	-1	3	3	-19	11
CCCC(C)NS(=O)(=O)c1ccc(OC)c(C)c1 (configuration not stated)	-3	-1	1	-2	-8	11
CCOC(=O)/C(N=Nc1sc(C(=O)OC)c(C)c1C(=O)OCC)=C(\O)CCl	/	-1	/	6	/	/
SMILES	S1P2 ag	GALR2 ag	PostGolgi yeast	GALR2 blocker	S1P2 antag	PostGolgi ctrl
O=C(CS(=O)CC(=O)N(c1cccc(F)c1)C(C(=O)NC1CCCCC1)c1ccco1)Nc1ccc(F)cc1 (configuration not stated)	/	-1	/	3	/	/
Cc1ccc(S(=O)(=O)N2CCCC2C(=O)Oc2ccccc2)cc1 (configuration not stated)	36*	0	-8	0	-2	19
CCCS(=O)(=O)N1CCC(C(=O)NCCCN(CC)c2cccc(C)c2)CC1	-8	-5	2	6	5	-8
O=C(CN1CCCN(S(=O)(=O)c2ccc(Br)s2)CC1)Nc1ccc(Cl)cc1	-3	-1	14	-14	-9	65*
Cc1ccc(NS(=O)(=O)c2cc(C(=O)N3CCc4ccccc4C3)ccc2Cl)cc1	-8	-1	35*	1	12	64*
Cc1cc(Cl)ccc1OC(C)C(=O)Nc1ccccc1N1CCOCC1 (configuration not stated)	0	2	0	2	8	16
CCOc1ccc(-c2csc(/C(C#N)=C\c3ccc(O)c([N+](=O)[O-])c3)n2)cc1	/	-1	/	1	/	/
O=C(C[n+]1cccc2ccccc21)c1ccccc1	/	-1	/	15	/	/
COC(=O)C(NC(=O)c1ccc(Cl)cc1)(Nc1nc(C)cs1)C(F)(F)F (configuration not stated)	-9	-5	-13	1	-1	19
CSc1nnc(CSCc2ccc(Cl)cc2Cl)n1-c1ccccc1	-3	0	-2	-23	-1	51*
COc1cc(OC)cc(C(=O)NCCCN2CCN(CCCNC(=O)c3cc(OC)cc(OC)c3)CC2)c1	/	-1	/	13	/	/
COc1ccccc1NC(=O)C1=C(C)NC2=C(C(=O)CCC2)C1c1ccc2c(c1)OCO2 (configuration not stated)	-2	1	18	-16	-35	0
CC(=O)N1C=CN(C(C)=O)C(c2cn(C)c3ccccc23)C1c1cn(C)c2ccccc12 (configuration not stated)	/	-2	-4	14	/	34*
COc1cc2c(cc1OC)C1=C(C#N)CN(CC(=O)O)CN1CC2	23*	-1	-3	-8	-28	-2
Cc1ccc(-n2nnnc2SCc2nnc(-c3ccccc3Br)o2)cc1	-3	-2	-5	0	26	56*
CCN(CC)c1ccc(C2NCC(c3ccc([N+](=O)[O-])cc3)O2)cc1 (configuration not stated)	-8	-2	/	0	3	/
Cn1c(=O)c2c(nc(Br)n2CCSc2ncccn2)n(C)c1=O	-6	0	4	-8	-7	8
O=C(CN1CCN(S(=O)(=O)c2ccc(F)cc2)CC1)Nc1ccc(Cl)c(C(F)(F)F)c1	-8	-2	0	-1	9	33*
CN(C)S(=O)(=O)c1ccc(C(=O)OCn2nnc3ccccc3c2=O)cc1	-6	-2	58*	-16	18	28
COc1ccccc1NC(=O)CN1C(=O)NC(CC(C)C)C1=O (configuration not stated)	-3	0	4	-5	-5	48*
COc1ccc(OCC(=O)N2CCN(c3nnc(-c4ccccc4)c4ccccc34)CC2)cc1	-3	0	-2	17	-9	32*
Cc1ccc(NC(=O)N/C=C/c2ccc(Cl)cc2)cc1	-4	-1	-7	6	7	31*
O=S(=O)(c1ccc(Cl)cc1)N1CCCC1c1nc(-c2cccc(Cl)c2)no1 (configuration not stated)	-8	-1	1	2	2	33*
CC1CCCCN1c1cc(C#N)c(C#N)cc1[N+](=O)[O-] (configuration not stated)	-6	0	-1	-7	1	43*
O=P(COc1ccccc1)(c1ccccc1)c1ccccc1	-4	-1	0	3	-3	8
Cc1noc(C)c1COc1ccc(C(=O)OCC(=O)NC23CC4CC(CC(C4)C2)C3)cc1	-6	-3	-6	-18	-18	37*

Compound activity from PubChem BioAssay.
